# According to PubChem BioAssay:
# Values without a mark were called inactive. Calls of active or inactive are those of the source.
# Experiment: basal CRE-LacZ reporter activity in PC12 – cell-based, unstimulated, primary screen (AID 1145)
# Details: no forskolin, luminescence, 4.5 h, higher = more signal, called active from +8 up or from −8 down
row,SMILES,z-score
1,COCCOC(=O)N1C(=O)[C@@]2(c3ccccc31)[C@H](c1ccc(OCCO)cc1)N1[C@H](c3ccccc3)[C@H](c3ccccc3)OC(=O)[C@H]1[C@@H]2C(=O)N1CCc2cc(OC)c(OC)cc2C1,0.623
2,O=C(CS)NCCCCCNC(=O)[C@H]1C[C@H]2C(=O)NCC(=O)N2[C@H]1c1cccc(OCCO)c1,-1.48
3,CCCC[C@@H]1C[C@H]1[C@@H](NC(=O)c1cccnc1)c1ccc(Cl)cc1,-0.368
4,CCCCCCCCCCC(O)C1C=CC2C(=O)NC(=O)C2N1Nc1ccc(Cl)cc1Cl (stereo unspecified),-0.136
5,O=C1O[C@H](c2ccccc2)[C@H](c2ccccc2)N2[C@H]1[C@@H](C(=O)N1CCN(c3ncccn3)CC1)[C@]1(C(=O)Nc3ccc(C#CC4=CCCCC4)cc31)[C@H]2c1ccccc1OCCO,-0.581
6,CCCCC(O)C1C=CC2C(=O)N(C)C(=O)C2N1N1CCCCC1 (stereo unspecified),0.0535
7,O=C1OCCC=C[C@H]2OC34C=CCN(c5ccc(Cl)cc5)C(=O)[C@H]3N(CCCO)C(=O)[C@@H]4C12 (stereo partly specified),-0.35
8,CO[C@H]1O[C@H](CO)[C@@H](OC(=O)Nc2cccc(F)c2)[C@H](OC(=O)Nc2ccccc2)[C@H]1OC(=O)Nc1ccccc1,-0.0484
9,C#CCOc1ccc(C[C@@H](C(=O)OC)N(CC#C)[C@@H](/C=C/C2CC2)[C@H](O)Cc2ccccc2)cc1,14.9 (active)
10,CCCCCCc1nc(-c2ccc(-c3ccc(Cl)c(Cl)c3)o2)c(C)c2c1[Si](C(C)C)(C(C)C)OC2,0.236
11,COCCOC(=O)N1C(=O)[C@@]2(c3ccccc31)[C@H](C(=O)N1CCCCCCC1)[C@H]1C(=O)O[C@H](c3ccccc3)[C@H](c3ccccc3)N1[C@@H]2c1ccc(OCCO)cc1,-1.29
12,COc1ccc([Si](C)(C)[C@H]2[C@H](CCO)O[C@@]3(C(=O)N(Cc4ccccc4)c4ccc(N5CCCCC5=O)cc43)[C@@H]2C)cc1,4.22
13,COCCCNC(=O)[C@@]1(Sc2ccc(C)cc2)CC(=O)N(Cc2ccccc2Cl)[C@@H]1c1ccc(CO)cc1,-0.374
14,CO[C@H]1O[C@H](CO)[C@@H](OC(=O)Nc2ccccc2)[C@@H]2OC(=O)[C@@H](Cc3ccc4ccccc4c3)C/C=C/C[C@H](Cc3ccc4ccccc4c3)C(=O)O[C@@H]12,0.502
15,[N-]=[N+]=Nc1ccccc1C[C@]1(C(=O)N2CCCCC2)COC(c2ccc(OCCCO)cc2)=N1,1.01
16,C=C(C(=O)CC[C@H](OC(C)=O)c1ccccc1OCCO)C(C)C,9.01 (active)
17,COCCOC(=O)N1C(=O)[C@@]2(c3cc(C#CCCO)ccc31)[C@H](c1ccc(OCCO)cc1)N1[C@H](c3ccccc3)[C@H](c3ccccc3)OC(=O)[C@H]1[C@@H]2C(N)=O,0.209
18,C=CCC(OC(C)=O)[C@@H]1[C@@H](N(Cc2ccc(-c3ccccc3)cc2)C(=O)Cc2ccc(F)cc2)c2cc(OCCCO)ccc2N1C(=O)c1ccc2ccccc2c1 (stereo partly specified),0.819

row,SMILES,z-score
1,COC(=O)[C@@]1(Cc2ccccc2)[C@H]2c3cc(C(=O)N4CCCC4)n(Cc4ccc(O)c(OC)c4)c3C[C@H]2CN1C(=O)c1ccccc1,2.5
2,CCOC(=O)C1=CC[C@@H](c2ccc(C(F)(F)F)cc2)N(S(=O)(=O)c2ccc(C)cc2)[C@H]1c1ccccc1,0.986
3,O=C(CS)NCCCCCNC(=O)[C@@H]1C[C@@H]2C(=O)NCC(=O)N2[C@@H]1c1cccc(OCCO)c1,-0.268
4,C=CCC(OC(C)=O)[C@@H]1[C@@H](N(Cc2ccc(-c3cccc(C(F)(F)F)c3)o2)C(=O)Cc2ccc(OC)cc2)c2cc(OCCCO)ccc2N1C(=O)c1ccc2ccccc2c1 (stereo partly specified),-0.0247
5,CC=CC(O)C1C=CC2C(=O)N(C)C(=O)C2N1N(c1ccccc1)c1ccccc1 (stereo unspecified),-0.326
6,O=C1O[C@@H](c2ccccc2)[C@@H](c2ccccc2)N2[C@@H](c3ccc(OCCO)cc3)[C@]3(C(=O)Nc4ccc(C#CCCO)cc43)[C@@H](C(=O)NC[C@H](O)c3ccccc3)[C@H]12,-0.141
7,CC[C@@H]1C=C(C(=O)O)[C@H](c2cccc3ccccc23)N1S(=O)(=O)c1ccc(C)cc1,-0.723
8,C[N+](C)(C)CCCCCCNC(=O)[C@H]1C[C@H]2C(=O)N[C@@H](Cc3ccccc3)C(=O)N2[C@H]1c1cccc(OCCO)c1,-0.252
9,CCOC(=O)C[C@H]1[C@H](OC(=O)c2ccc(C(=O)c3ccccc3)cc2)[C@@H](NC(=O)Cc2ccc(OC)cc2)c2cc(OCCCO)ccc2N1C(=O)c1ccc2ccccc2n1,0.745
10,CC(C)(C)OC(=O)CC[C@]1(C(=O)NCCN2CCOCC2)COC(c2ccc(OCCCO)cc2)=N1,0.157
11,COc1ccc(C(=O)Nc2cccc(CN3C(=O)[C@]4(O[C@H](CCn5cc(CCO)nn5)[C@@H]([Si](C)(C)c5ccc(OC)cc5)[C@@H]4C)c4ccccc43)c2)cc1,0.963
12,COc1ccc(CCNC(=O)[C@@]2(c3ccc([N+](=O)[O-])cc3)CC(=O)N(CC34CC5CC(CC(C5)C3)C4)[C@@H]2c2ccc(CO)cc2I)cc1,0.378
13,COc1ccc([C@H]2OC[C@@H]3CCC(=O)N32)cc1,1.2
14,O=C1O[C@@H](c2ccccc2)[C@@H](c2ccccc2)N2[C@@H](c3ccccc3OCCO)[C@]3(C(=O)Nc4ccccc43)[C@@H](C(=O)O)[C@H]12,0.568
15,CCOc1cc(C(O)C2C=CC3C(=O)N(c4ccccc4)C(=O)C3N2Nc2ccc(C(C)C)cc2)ccc1O (stereo unspecified),1.96
16,O=C1OCC=C[C@H]2OC34C=CCN(Cn5nnc6ccccc65)C(=O)[C@H]3N(CCCCCO)C(=O)[C@@H]4[C@@H]12 (stereo partly specified),-0.623
17,COC(=O)C(CC#Cc1ccc2c(c1)[C@]1(C(=O)N2)[C@H](c2ccc(O)cc2)N2[C@H](c3ccccc3)[C@H](c3ccccc3)OC(=O)[C@H]2[C@@H]1C(=O)N1CCN(c2ncccn2)CC1)C(=O)OC,-0.644
18,CC[C@@H]1C=C(C(=O)O)[C@H](c2ccc(C)cc2)N1S(=O)(=O)c1ccc(C)cc1,-0.527
